Data: PubChem BioAssay (NCI)
The panel holds about 79,000 compounds, 15% with a hit somewhere; the sample as a whole holds those more often. A number with no mark means an inactive call. No stated cut-off is given here; in the data, active means growth inhibition above about 70%; inactive means the rest.

test: NCI Yeast Anticancer Drug Screen. Data for the cln2 rad14 strain (AID 165);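 further: 0% = growth equal to vehicle treated cultures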; settings: S. cerevisiae cln2 rad14 strain, at 50.0 µM, hits give high values
Procedure, shortened: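 The screen exposed genetically defined yeast (cln2 rad14) to test compounds and scored growth inhibition relative to vehicle-treated controls.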

**Q.** With `CCCCCCCN1C=CCC(S(=O)(=O)N2CCOCC2)=C1` as the compound, how does the growth inhibition read?
**A.** 3.85%

**Q.** With `COC(=O)C(C)(C)N=CN(C)C` as the compound, how does the growth inhibition read?
**A.** 15.5%

**Q.** With `N#CCCOCC(OCCC#N)C(OCCC#N)C(OCCC#N)C(COCCC#N)OCCC#N` (stereo not given) as the compound, how does the growth inhibition read?
**A.** 6.15%

**Q.** Which growth inhibition does the source give for `CC(C)CN(CC(=O)Nc1cccc(Cl)c1)CC(C)C` here?
**A.** -17.9%

**Q.** Which growth inhibition does the source give for `CCCNC(=O)Oc1ccccc1C(N)=O` here?
**A.** -44%

**Q.** With `CC(=O)CC(=O)CCCCC(=O)O` as the compound, how does the growth inhibition read?
**A.** -22.6%

**Q.** For `NC1=NC2(COC(c3ccccc3)(c3ccccc3)c3ccccc3)OC(COC(c3ccccc3)(c3ccccc3)c3ccccc3)C(O)C2O1` (stereo not given), which growth inhibition is on record?
**A.** 5.25%

**Q.** For `O=NNc1nc2ncccc2cc1-c1ccccc1Cl`, which growth inhibition is on record?
**A.** 9.75%

**Q.** Which growth inhibition does the source give for `CC(C)=CCC1=C(O)[C@@](O)(CC=C(C)C)C(=O)C(C(=O)CC(C)C)=C1O` here?
**A.** 26.4%

**Q.** With `C/C(CC(C)C)=N/Nc1ccc([N+](=O)[O-])cc1[N+](=O)[O-]` as the compound, how does the growth inhibition read?
**A.** -42.6%

**Q.** For `CCOC(=O)NC(NC(=O)OCC)c1ccc(Cl)cc1Cl`, which growth inhibition is on record?
**A.** 5.9%

**Q.** Which growth inhibition does the source give for `NC1=Nc2cc(Cl)ccc2Sc2nc3ccccc3n21` here?
**A.** 0.55%

**Q.** Which growth inhibition does the source give for `C=C1C(=O)O[C@H]2[C@H]1[C@H](OC(=O)/C(C)=C\C)CC(=C)[C@@H]1[C@H](O)[C@H]3O[C@@]3(C)[C@@]12O` here?
**A.** 5.25%

**Q.** With `Cc1cc(Br)c(I)c([N+](=O)[O-])c1` as the compound, how does the growth inhibition read?
**A.** 13.3%

**Q.** With `N#C/C(=C\c1c(S(=O)(=O)O)sc2ccccc12)C(N)=O` (tested in a mixture with another compound) as the compound, how does the growth inhibition read?
**A.** 25.3%
